The structures appear in SMILES notation. Values joined by “and” are separate entries in the source; they are usually repeats but may differ in a detail not shown here. Equal entries are not always repeated. Results filed as inconclusive are left out. Where a structure was tested more than once in an assay, its records may differ in their call. A number with no mark means an inactive call. Active and inactive are the calls of the source. Calls follow the shape of the dose curve; as a rule, active = well fitted curve in the direction sought with a large enough effect; inconclusive = small, poorly fitted or top-dose-only effect, or another doubt; inactive = no such curve, though single readings can be large; an effect the other way counts as inactive or inconclusive.

Experimental findings from PubChem BioAssay (NCATS) are described below.

One assay relates to MCC-13. Nature of the assay: qHTS assay to identify novel small-molecules to repurpose for Merkel cell carcinoma treatment (AID 1296009). Also: nearly all actives have a fitted effect of over 60% in size. As to conditions: MCC and control cell lines, CellTiter-Glo viability, 72 h; series mostly up to 46 µM. A digest of the protocol: (§1)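 After compound transfer in DMSO, plates were kept 72 hr at 37 degree celsius. Luminescent ATP signal from CellTiter-Glo served as viability measure, normalized against DMSO and no-cell controls.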
On the technique in general: In qHTS, concentration-response curves come from the screen itself.

A further assay concerns MKL-1. The assay is described as above. The conditions noted are these: MCC and control cell lines, CellTiter-Glo viability, 72 h; series mostly up to 46 µM. The method in brief:
as §1
In general terms: Cellular ATP, detected with luciferase, serves as a proxy for viable cell number.

A further assay has as its system MKL-2. The assay is described as above. The conditions noted are these: MCC and control cell lines, CellTiter-Glo viability, 72 h; series mostly up to 46 µM. A digest of the protocol:
as §1

The subject of the next assay is NIH3T3. Described as above. As to conditions: MCC and control cell lines, CellTiter-Glo viability, 72 h; at 44.8 µM (top of the series) unless noted. The method in brief:
as §1

The next assay deals with UISO. Described as above. The conditions noted are these: MCC and control cell lines, CellTiter-Glo viability, 72 h; series mostly up to 46 µM. A digest of the protocol: as §1
The next assay concerns WaGa. The assay is described as above. The conditions noted are these: MCC and control cell lines, CellTiter-Glo viability, 72 h; series mostly up to 46 µM. A digest of the protocol: as §1
A further assay has as its system C33A. Nature of the assay: Primary qHTS to identify gynecologic anti-cancer compounds using libraries of approved drugs and bioactive compounds (AID 1345084). Also: nearly all actives have a fitted effect of over 55% in size. Also: potency is read from the fitted curve at half-maximal effect. The conditions noted are these: Gynecologic cancer cell panel viability, ATPlite luminescence, 48 h; series mostly up to 57.5 µM. The method in brief:
(§2)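 Cells, 1,000 per well, plated 16 h, then exposed 48 h at 37 C to compounds. Viability by ATPlite luminescence after 15 min at room temperature.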

For another assay, the system named is CAOV3. The description is as above. The conditions noted are these: Gynecologic cancer cell panel viability, ATPlite luminescence, 48 h; series mostly up to 57.5 µM. A digest of the protocol: as §2
A further assay concerns CASKI. Described as above. The conditions noted are these: Gynecologic cancer cell panel viability, ATPlite luminescence, 48 h; series mostly up to 57.5 µM. The method in brief:
as §2

In the next assay the test system is Es-2. The assay is described as above. The conditions noted are these: Gynecologic cancer cell panel viability, ATPlite luminescence, 48 h; series mostly up to 57.5 µM. A digest of the protocol:
as §2

In another assay the test system is HeLa. The description is as above. As to conditions: Gynecologic cancer cell panel viability, ATPlite luminescence, 48 h; series mostly up to 57.5 µM. A digest of the protocol: as §2
For another assay, the system named is Hek293T. Described as above. As to conditions: Gynecologic cancer cell panel viability, ATPlite luminescence, 48 h, control line for the selectivity index; series mostly up to 57.5 µM. The method in brief:
as §2

The next assay has as its system JEG-3. The description is as above. The conditions noted are these: Gynecologic cancer cell panel viability, ATPlite luminescence, 48 h; series mostly up to 57.5 µM. A digest of the protocol: as §2
The subject of a further assay is OV90. The assay is described as above. As to conditions: Gynecologic cancer cell panel viability, ATPlite luminescence, 48 h; series mostly up to 57.5 µM. A digest of the protocol:
as §2

Another assay relates to PA-1. The description is as above. As to conditions: Gynecologic cancer cell panel viability, ATPlite luminescence, 48 h; series mostly up to 57.5 µM. The method in brief: as §2
For a further assay, the system named is Tov-21-G. The assay is described as above. As to conditions: Gynecologic cancer cell panel viability, ATPlite luminescence, 48 h; series mostly up to 57.5 µM. The method in brief:
as §2

The subject of another assay is Tov112D. The assay is described as above. The conditions noted are these: Gynecologic cancer cell panel viability, ATPlite luminescence, 48 h; series mostly up to 57.5 µM. A digest of the protocol:
as §2

A further assay relates to SKOV3. The description is as above. The conditions noted are these: Gynecologic cancer cell panel viability, ATPlite luminescence, 48 h; series mostly up to 57.5 µM. A digest of the protocol: as §2
The nature of assay [1]: Drug repurposing screens with cells derived from glioblastoma tumor samples (AID 1345199). Also: nearly all actives have a fitted effect of over 40% in size. Also: potency is read from the fitted curve at half-maximal effect. As to conditions: GBM patient neurospheres viability, ATP luminescence, 48 h. The method in brief: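 Four patient lines of CD133+ GBM neurospheres were screened at several concentrations; hits were retested in those lines plus three slower-growing GBM lines, using 48-hour treatment and ATP-based viability.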

The test system of the next assay is MCC-26. Nature of the assay: qHTS assay to identify novel small-molecules to repurpose for Merkel cell carcinoma treatment (AID 1296009). Also: nearly all actives have a fitted effect of over 60% in size. As to conditions: MCC and control cell lines, CellTiter-Glo viability, 72 h; series mostly up to 46 µM. A digest of the protocol:
as §1

[2] abbreviates: at 45.9 µM (top of the series), tumour line B.
Setting [3] is: at 45.9 µM (top of the series), tumour line D.
Setting [4] is: at 46.1 µM (top of the series), tumour line C.
% is scaled to controls: 0 for no effect and ±100 for the full control effect.

`CCOC(=O)c1ccc(O)cc1`: the Potency result in the assay with MCC-13, in the assay with MKL-1, in the assay on MKL-2, with UISO, in the assay with WaGa and in the assay on C33A was “inactive” each time. For the same molecule, the Potency result with CAOV3, with CASKI, in the assay on Es-2, in the assay on HeLa, in the assay with Hek293T and in the assay with JEG-3 was “inactive” in each case. Moreover, the Potency result in the assay on OV90, with PA-1, in the assay with Tov-21-G and in the assay on Tov112D was “inactive” throughout. Moreover, the result in the assay on NIH3T3 was inactive.
Turning to `COC(=O)[C@H]1[C@H]2C[C@@H]3c4[nH]c5cc(OC)ccc5c4CCN3C[C@H]2C[C@@H](OC(=O)COc2ccc(OC)cc2)[C@@H]1OC`, the Potency result with MCC-13, with MKL-1, in the assay on MKL-2, in the assay on UISO, with WaGa and with C33A was “inactive” in each case. Further, the Potency result in the assay on CAOV3, in the assay on CASKI, in the assay with Es-2, in the assay with HeLa, with Hek293T and in the assay with JEG-3 was “inactive” each time. For the same molecule, the Potency entry in the assay on OV90, in the assay with PA-1, in the assay with SKOV3, in the assay on Tov-21-G and in the assay with Tov112D was “inactive” each time. Moreover, the molecule was classed as inactive with NIH3T3. Also, the activity, negative = cell killing in assay [1] (setting [2]) is -20.4%. Further, the Potency in assay [1] (tumour line A) was 11.2 µM (active).
On to `CC/C=C(\C(=O)N[C@@H]1C(=O)N2C(C(=O)OCOC(=O)C(C)(C)C)=C(COC(N)=O)CS[C@H]12)c1csc(N)n1`, for which the Potency result with MCC-13, in the assay with MCC-26, in the assay with MKL-1, in the assay on MKL-2, with UISO and in the assay with C33A was “inactive” in each case. In addition, the Potency entry in the assay with CASKI, in the assay on Es-2, in the assay with HeLa, in the assay on Hek293T, in the assay on JEG-3 and in the assay on OV90 was “inactive” throughout. Moreover, the Potency result with PA-1, with SKOV3, in the assay on Tov-21-G and in the assay on Tov112D was “inactive” in each case. For the same molecule, the activity, negative = cell killing in assay [1] (setting [2]) was -9.61% and -1.73%; in [1] (setting [3]) it was -14.3% and 0.361%; in [1] (setting [4]) it was -12.1% and -5.64%. The Potency in assay [1] (tumour line A) was 17.8 µM (active).
Consider `CC(CN1c2ccccc2Sc2ccccc21)N(C)C` (centres undefined), for which the Potency result with MCC-13, in the assay on MCC-26, in the assay on MKL-1, in the assay with MKL-2, in the assay with C33A and in the assay with CASKI was “inactive” each time. Further, the Potency entry with Es-2, with HeLa, with Hek293T, with JEG-3, in the assay with PA-1 and in the assay with SKOV3 was “inactive” in each case. The Potency entry in the assay on Tov-21-G and in the assay with Tov112D was “inactive” each time. In addition, in [1] (setting [4]), the activity, negative = cell killing is -1.52%. The Potency in [1] (tumour line A) is 14.1 µM (active); in [1] (tumour line B) it was 20 µM (active); in assay [1] (tumour line D) it was 22.4 µM (active).
For `C[C@]12C[C@H](O)[C@H]3[C@@H](CCC4=CC(=O)CC[C@@]43C)[C@@H]1CC[C@@H]2C(=O)CO`, the Potency entry in the assay with MCC-13, in the assay with MKL-1, with MKL-2, in the assay with UISO, in the assay on WaGa and with C33A was “inactive” throughout. In addition, the Potency entry with CAOV3, in the assay with CASKI, in the assay with Es-2, with Hek293T, in the assay with JEG-3 and in the assay on OV90 was “inactive” in each case. Further, the Potency result with PA-1, in the assay with SKOV3, in the assay with Tov-21-G and in the assay on Tov112D was “inactive” in each case. Also, the Potency in the assay on HeLa is 20 µM (active). Besides, the activity, negative = cell killing was -17.6% in assay [1] (setting [2]) and -22.1% in assay [1] (setting [3]).
Consider `CN1CCOC(c2ccccc2)c2ccccc2C1` (centres undefined), for which the Potency result with MCC-13, in the assay on MKL-1, in the assay with MKL-2, in the assay on UISO, in the assay on WaGa and in the assay on C33A was “inactive” in each case. Moreover, the Potency result in the assay on CASKI, with Es-2, in the assay on HeLa, in the assay with Hek293T, in the assay on JEG-3 and in the assay with OV90 was “inactive” in each case. Also, the Potency result in the assay on PA-1, in the assay on SKOV3, with Tov-21-G and in the assay on Tov112D was “inactive” throughout. In addition, the result in the assay with NIH3T3 was inactive. The activity, negative = cell killing in assay [1] (at 20 µM (top of the series), tumour line C) was 10.6%; in assay [1] (at 21.2 µM (top of the series), tumour line B), -10.4%; in [1] (at 21.2 µM (top of the series), tumour line D) it was -4.89%.
